From PubChem BioAssay (Tox21)
Values without a mark were called inactive. Results filed as inconclusive are left out. A call without a number means that no potency is given here. Calls of active or inactive are those of the source. Calls come from the whole dose curve; as a rule, active = well fitted curve in the direction sought with a large enough effect in the repeat runs; inconclusive = weak or mixed curves; inactive = no such curve, though single readings can be large; an effect the other way counts as inactive or inconclusive.

How the values were obtained:
[1] = Caspase-3/7 induction in HepG2 cells by small molecules, qHTS assay (AID 1346978); note: nearly all actives have a fitted effect of over 15% in size
Summary of the method: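 Wild-type HepG2 cells, 2,000/well, settled 5 hr at 37 C and 5% CO2, then compound-treated for 17 hr; caspase-3/7 activity read by luminescent Caspase-Glo 3/7 after 30 min at room temperature.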

[2] = Caspase-3/7 induction in CHO-K1 cells by small molecules, qHTS cell viability counter screen (AID 1346979); note: nearly all actives have a fitted effect of over 35% in size
Summary of the method: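 Seeding: 1,500 CHO-K1 cells/well. Rest: 5hr, 37C. Treatment: compounds in DMSO, 16hr. Read: CellTiter-Fluor, 1hr, fluorescence.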

[3] = Caspase-3/7 induction in CHO-K1 cells by small molecules, qHTS assay (AID 1346980); note: nearly all actives have a fitted effect of over 15% in size
Summary of the method: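 Wild-type CHO-K1 cells exposed to compounds for 17hr at 37 C, 5% CO2. Caspase-3/7 activity then measured by Caspase-Glo 3/7 luminescence after 30min at room temperature.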

[4] = Caspase-3/7 induction in HepG2 cells by small molecules, qHTS cell viability counter screen (AID 1346981); note: series mostly up to about 92 µM; nearly all actives have a fitted effect of over 30% in size
Summary of the method: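 Wild-type HepG2 cells (2,000/well) were allowed to settle for 5 hr at 37 C, 5% CO2, then dosed with compounds in DMSO by pin transfer. After 16 hr at 37 C, CellTiter-Fluor was added and fluorescence read 1 hr later.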

[5] = target: Cytochrome P450 2D6 (Homo sapiens) (UniProt P10635); assay: Cytochrome P450 Family 2 Subfamily D Member 6 (CYP2D6) small molecule antagonists: luciferase reporter qHTS assay (AID 1671196); note: nearly all actives have a fitted effect of over 50% in size; note: potency is the fitted concentration of half-maximal effect
Summary of the method: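 CYP2D6 enzyme–substrate mix was held with compound for 10 min at room temperature, then NADPH regeneration solution was added and the reaction ran 1 h at room temperature. Luciferin product was detected by luminescence after 20 min with detection reagent.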

[6] = target: Cytochrome P450 2C19 (Homo sapiens) (UniProt P33261); assay: Cytochrome P450 Family 2 Subfamily C Member 19 (CYP2C19) small molecule antagonists: luciferase reporter qHTS assay (AID 1671197); note: nearly all actives have a fitted effect of over 65% in size; note: potency is the fitted concentration of half-maximal effect
Summary of the method: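 Compounds were tested on CYP2C19 activity via proluciferin conversion to luciferin. The 37C, 1 h reaction followed NADPH addition; detection reagent stopped it.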

[7] = target: Nuclear receptor subfamily 1 group I member 2 (Homo sapiens) (UniProt O75469); assay: Human pregnane X receptor (PXR) small molecule agonists, qHTS assay (AID 1346982); note: nearly all actives have a fitted effect of over 35% in size
Summary of the method: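 PXR-Luc HepG2 cells (CYP3A4 promoter-driven luciferase) were seeded in medium with 5% charcoal-stripped FBS, left 5 hr at 37 C, then exposed to compounds in DMSO for 24 hr. Luminescence was read after ONE-Glo addition.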

[8] = target: Nuclear receptor subfamily 1 group I member 2 (Rattus norvegicus) (UniProt Q9R1A7); assay: Rat pregnane X receptor (rPXR) activation by small molecules, qHTS assay (AID 1346983); conditions: rPXR luciferase reporter cells, One-Glo luminescence, 24 h; max activation: hits give high values; note: nearly all actives have a fitted effect of over 20% in size
Summary of the method: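 Cell-based rPXR activation assay: rPXR cells, 2,000 per well, rested 5hr at 37 C, then exposed to compounds in DMSO for 24 hr at 37 C. Luciferase activity read by One-Glo luminescence after 30 min at room temperature.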

[9] = target: Nuclear receptor subfamily 1 group I member 2 (Homo sapiens) (UniProt O75469); assay: CYP3A4 induction through human pregnane X receptor (PXR) by small molecules, qHTS assay (AID 1346984); note: nearly all actives have a fitted effect of over 40% in size
Summary of the method: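 DPX-2 cells (HepG2 co-transfected with PXR and CYP3A4 promoter-luciferase) treated with compounds 24 h at 37C; luciferin-IPA CYP3A4 substrate 3uM final added for 3 h, then One-Glo; luminescence read. qHTS format.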

[10] = target: Nuclear receptor subfamily 1 group I member 2 (Homo sapiens) (UniProt O75469); assay: Human pregnane X receptor (PXR) activation by small molecules, qHTS assay (AID 1346985); note: nearly all actives have a fitted effect of over 40% in size
Summary of the method: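 DPX-2 cells (HepG2 co-transfected with a PXR response element and a CYP3A4-promoter luciferase construct) were seeded at 2,000 per well, rested 5 hr at 37C, then exposed to DMSO-dissolved compounds for 24 hr. Activation was read as luciferase luminescence.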

Sequence of Cytochrome P450 2C19 (Homo sapiens) (P33261 whole entry, looked up): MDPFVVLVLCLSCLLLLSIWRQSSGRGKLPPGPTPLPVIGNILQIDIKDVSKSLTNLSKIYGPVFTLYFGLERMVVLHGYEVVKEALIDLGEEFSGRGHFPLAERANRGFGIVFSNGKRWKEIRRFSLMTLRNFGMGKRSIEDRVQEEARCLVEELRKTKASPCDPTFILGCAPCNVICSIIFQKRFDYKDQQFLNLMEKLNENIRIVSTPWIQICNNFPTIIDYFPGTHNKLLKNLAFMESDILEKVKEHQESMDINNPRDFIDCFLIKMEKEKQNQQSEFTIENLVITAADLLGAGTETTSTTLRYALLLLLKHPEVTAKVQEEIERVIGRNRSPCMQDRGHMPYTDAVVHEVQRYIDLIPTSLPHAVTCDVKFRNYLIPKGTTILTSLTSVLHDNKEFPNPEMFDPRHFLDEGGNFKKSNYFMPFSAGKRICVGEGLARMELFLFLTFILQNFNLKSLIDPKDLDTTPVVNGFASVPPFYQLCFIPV
Sequence of Cytochrome P450 2D6 (Homo sapiens) (P10635 whole entry, looked up): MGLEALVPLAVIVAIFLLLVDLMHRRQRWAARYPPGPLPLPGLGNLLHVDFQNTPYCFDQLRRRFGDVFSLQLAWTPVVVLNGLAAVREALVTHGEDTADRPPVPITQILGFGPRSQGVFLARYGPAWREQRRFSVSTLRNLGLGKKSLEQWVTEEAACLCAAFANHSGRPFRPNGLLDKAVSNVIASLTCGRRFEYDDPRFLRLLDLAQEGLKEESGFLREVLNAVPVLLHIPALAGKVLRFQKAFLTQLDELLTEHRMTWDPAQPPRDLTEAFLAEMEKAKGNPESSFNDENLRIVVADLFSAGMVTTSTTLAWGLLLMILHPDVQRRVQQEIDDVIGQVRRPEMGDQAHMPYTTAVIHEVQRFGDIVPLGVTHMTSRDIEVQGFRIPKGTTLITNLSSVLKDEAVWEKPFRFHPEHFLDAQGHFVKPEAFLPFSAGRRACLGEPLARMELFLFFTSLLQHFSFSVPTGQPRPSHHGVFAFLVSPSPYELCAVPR
Sequence of Nuclear receptor subfamily 1 group I member 2 (Rattus norvegicus) (Q9R1A7 whole entry, looked up): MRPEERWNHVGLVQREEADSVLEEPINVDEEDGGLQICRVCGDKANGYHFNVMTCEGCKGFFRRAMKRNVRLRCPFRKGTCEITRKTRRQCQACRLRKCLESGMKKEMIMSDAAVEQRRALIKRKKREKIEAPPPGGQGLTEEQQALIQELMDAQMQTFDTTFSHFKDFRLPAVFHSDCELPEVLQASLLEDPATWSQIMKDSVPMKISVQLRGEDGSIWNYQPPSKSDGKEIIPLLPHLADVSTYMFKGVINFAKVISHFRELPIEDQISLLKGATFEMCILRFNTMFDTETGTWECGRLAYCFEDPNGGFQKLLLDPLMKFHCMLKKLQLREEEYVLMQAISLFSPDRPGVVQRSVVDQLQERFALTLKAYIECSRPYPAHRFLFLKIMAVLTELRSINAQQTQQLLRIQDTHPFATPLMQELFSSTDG
Sequence of Nuclear receptor subfamily 1 group I member 2 (Homo sapiens) (O75469 whole entry, looked up): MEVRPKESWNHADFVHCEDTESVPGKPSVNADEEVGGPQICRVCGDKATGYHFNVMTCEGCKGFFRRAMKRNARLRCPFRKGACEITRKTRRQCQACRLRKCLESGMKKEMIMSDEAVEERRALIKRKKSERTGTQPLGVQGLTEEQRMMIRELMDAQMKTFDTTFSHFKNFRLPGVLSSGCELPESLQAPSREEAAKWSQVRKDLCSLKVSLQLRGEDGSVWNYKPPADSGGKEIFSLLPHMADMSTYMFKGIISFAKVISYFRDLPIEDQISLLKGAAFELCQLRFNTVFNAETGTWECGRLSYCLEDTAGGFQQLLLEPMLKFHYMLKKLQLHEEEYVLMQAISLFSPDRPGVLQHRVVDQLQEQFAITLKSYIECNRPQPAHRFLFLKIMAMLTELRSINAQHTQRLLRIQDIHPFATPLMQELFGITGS

| SMILES | outcome [1] | Potency [2] | outcome [3] | Potency [4] | Potency [5] | Potency [6] | Potency [7] | max activation [8] [%] | Potency [9] | Potency [10] |
| --- | --- | --- | --- | --- | --- | --- | --- | --- | --- | --- |
| CCCCN(CCC(=O)OCC)C(C)=O | inactive | inactive | inactive | inactive | inactive | 35.6 µM (active) | – | – | – | – |
| CCOC(=O)OC(C)OC1=C(C(=O)Nc2ccccn2)N(C)S(=O)(=O)c2ccccc21 (stereo not drawn) | inactive | inactive | inactive | – | inactive | – | inactive | -2.57 | inactive | inactive |
| C[C@H]1[C@H](NC(=O)/C(=N/OC(C)(C)C(=O)O)c2csc(N)n2)C(=O)N1S(=O)(=O)O (stereo in doubt) | inactive | inactive | inactive | inactive | inactive | inactive | – | -2.74 | – | – |
| CC1(C)OC[C@@H](COC(=O)CCc2ccc(OC[C@@H](O)CNCCNC(=O)N3CCOCC3)cc2)O1 | inactive | inactive | inactive | inactive | inactive | inactive | – | – | – | – |
| COc1cc(C(=O)NCc2ccc(OCCN(C)C)cc2)cc(OC)c1OC | inactive | inactive | inactive | – | – | inactive | inactive | 4.67 | – | inactive |
| CCCc1ncc(C[n+]2ccccc2C)c(N)n1 | inactive | inactive | inactive | inactive | inactive | inactive | – | -3.34 | – | – |
| O=CN(CCO)CCO | inactive | inactive | inactive | inactive | inactive | inactive | – | – | – | – |
| CC(C)(N)C#N | inactive | inactive | inactive | inactive | inactive | inactive | – | – | – | – |
| CCOC(=O)COc1cc(-n2ncc(C(F)(F)F)c(C)c2=O)c(F)cc1Cl | inactive | inactive | inactive | inactive | 63.3 µM (active) | 35.6 µM (active) | – | – | – | – |
| CN(C)C(=O)Oc1ccc[n+](C)c1 | inactive | inactive | inactive | – | inactive | inactive | inactive | -1.23 | inactive | inactive |
| NS(=O)(=O)Cc1noc2ccccc12 | inactive | inactive | inactive | inactive | – | inactive | – | -2.52 | – | – |
| CCOCC(C)O (stereo not drawn) | inactive | inactive | inactive | inactive | – | inactive | – | – | – | – |
| [Ca+2] | inactive | inactive | inactive | inactive | 35.6 µM (active) | inactive | – | – | – | – |
| CCCc1nn(C)c2c(=O)[nH]c(-c3cc(S(=O)(=O)N4CCN(C)CC4)ccc3OCC)nc12 | inactive | inactive | inactive | inactive | inactive | inactive | – | – | – | – |
| CCCCOC(=O)CCC(C)=O | inactive | inactive | inactive | inactive | inactive | inactive | – | – | – | – |
| CC(=O)OCC(=O)[C@@]1(O)[C@H](C)C[C@H]2[C@@H]3CCC4=CC(=O)C=C[C@]4(C)[C@@]3(F)[C@@H](O)C[C@@]21C | inactive | inactive | inactive | – | inactive | inactive | inactive | – | inactive | inactive |
| CCN(C=O)CC | inactive | inactive | inactive | inactive | 72.9 µM (active) | inactive | – | – | – | – |
| CO[Si](C)(OC)c1ccccc1 | inactive | inactive | inactive | inactive | inactive | 7.1 µM (active) | – | – | – | – |
| Cc1nc2ccc(CN(C)c3ccc(C(=O)N[C@@H](CCC(=O)O)C(=O)O)s3)cc2c(=O)[nH]1 | inactive | inactive | inactive | – | inactive | inactive | inactive | -1.92 | inactive | inactive |
| CN(C)CCCN(C)CCCN(C)C | inactive | inactive | inactive | inactive | inactive | inactive | – | – | – | – |
| CCCCCCCCCCCCCCC(=O)O | inactive | inactive | inactive | inactive | inactive | – | – | – | – | – |
| CC(C#N)(CCC(=O)O)N=NC(C)(C#N)CCC(=O)O (stereo not drawn) | inactive | inactive | inactive | inactive | inactive | inactive | – | – | – | – |
| CC[C@H]1OC(=O)[C@H](C)[C@@H](O[C@H]2C[C@@](C)(OC)[C@@H](O)[C@H](C)O2)[C@H](C)[C@@H](O[C@@H]2O[C@H](C)C[C@H](N(C)C)[C@H]2O)[C@](C)(OC)C[C@@H](C)C(=O)[C@H](C)[C@@H](O)[C@]1(C)O | inactive | inactive | inactive | – | inactive | 63.8 µM (active) | inactive | -0.482 | inactive | inactive |
| COCCOCC(OC)OC | inactive | inactive | inactive | inactive | inactive | inactive | – | – | – | – |
